Measurements taken from PubChem BioAssay.
Values joined by “and” are separate entries in the source; they are usually repeats but may differ in a detail not shown here. Equal values may be shown once. A structure can be active in one record and inactive in another. Active and inactive are the calls of the source. Unless noted, how the calls were made is not given here.

Experiments:
[1] = stimulators of nuclear beta-catenin in C2C12, primary screen, imaging, WNT3A-conditioned medium, mouse C2C12, NPC library (AID 1117326; in the data active means nuclear beta-catenin stimulation mostly above about 4.2%, no sharp cut-off; inactive means mostly below about 10%); settings: stronger effect = higher value
[2] = stimulators of insulin release from INS-1E, primary screen, cell-based, 5 mM glucose, NPC library (AID 1117329;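 active means compound raises insulin release from rat beta cells at 5 mM glucose, no numeric limit stated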); settings: rat INS-1E insulin secretion, at 10 µM, stronger effect = higher value
[3] = growth inhibition of GSK3B-pretreated HCT116 cells – cell-based, CellTiter-Glo, 0.2 to 20 µM (AID 1117336;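 active means compounds lowering colon cancer cell viability after pretreatment blocking the GSK3B kinase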); settings: HCT116 viability after GSK3B inhibitor, at 20 µM, stronger effect = higher value
[4] = inhibition of endothelial tube formation, primary screen, imaging, VEGF stimulated, CD31 staining, tube area, NPC library (AID 1117340;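 active means compound that reduces growth-factor-driven endothelial tube area in a mixed cell culture, no cutoff stated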); settings: VEGF-stimulated ADSC/ECFC co-culture, at 10 µM, stronger effect = higher value
[5] = glucagon-like peptide 1 release enhancers, primary assay, NCI-H716 cell line, NPC library (AID 1117341;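 active means compound raises GLP1 secretion from the human gut endocrine cells, with no numeric limit stated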); settings: NCI-H716 cells, at 10 µM, stronger effect = higher value
[6] = HCT116 colon cancer cell growth inhibition, primary screen, CellTiter-Glo luminescence, NPC library (AID 1117342;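 active means compounds that lower survival of HCT116 colon cancer cells in the luminescence readout, no numeric limit stated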); settings: at 20 µM (top of the series)
[7] = CellTiter-Glo luminescent readout of SW480 viability loss, NPC library primary (AID 1117343;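 active means compounds that lower viability of the colon cancer cells in the luminescence readout, with no numeric limit stated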); settings: CellTiter-Glo luminescence; at 20 µM (top of the series)
[8] = decreased DLD-1 cellular survival, CellTiter-Glo luminescent readout, NPC compound collection, primary HTS (AID 1117346;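 active means compounds that lower survival of DLD-1 colon cancer cells in the luminescence readout, no cutoff given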); settings: DLD-1 viability, CellTiter-Glo luminescence; at 20 µM (top of the series)
[9] = biological target: 6-phosphogluconate dehydrogenase, decarboxylating (Homo sapiens) (UniProt P52209); assay: 6PGD enzyme inhibitors, primary screen, biochemical, human, recombinant enzyme, NADPH absorbance (AID 1159550;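 active means at least 20% inhibition of 6-phosphogluconate dehydrogenase activity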); settings: recombinant 6PGD, NADPH absorbance 341 nm; at 10 µM; stronger effect = higher value
Sequence of 6-phosphogluconate dehydrogenase, decarboxylating (Homo sapiens) (P52209 whole entry, looked up): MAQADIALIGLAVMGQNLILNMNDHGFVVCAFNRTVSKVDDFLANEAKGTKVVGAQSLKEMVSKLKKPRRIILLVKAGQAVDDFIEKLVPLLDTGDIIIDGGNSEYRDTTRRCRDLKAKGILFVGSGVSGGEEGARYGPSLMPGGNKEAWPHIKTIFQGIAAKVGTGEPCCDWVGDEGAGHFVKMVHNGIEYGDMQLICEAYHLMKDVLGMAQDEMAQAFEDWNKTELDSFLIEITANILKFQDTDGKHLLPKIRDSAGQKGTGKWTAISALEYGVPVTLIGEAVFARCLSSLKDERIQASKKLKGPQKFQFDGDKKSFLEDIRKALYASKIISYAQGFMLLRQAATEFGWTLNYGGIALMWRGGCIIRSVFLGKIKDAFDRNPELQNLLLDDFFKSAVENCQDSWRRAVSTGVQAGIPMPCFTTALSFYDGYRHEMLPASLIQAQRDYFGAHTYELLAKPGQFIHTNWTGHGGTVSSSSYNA

[10] = differential killing of epithelial or mesenchymal cells, primary screen, imaging, PC-3E GFP, TEM4-18 mCherry, co-culture (AID 1345086;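 active means compounds killing one labelled cell type while sparing the other, by normalised counts and ratio limits, not self-fluorescent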;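 on all read-outs here: cells exposed to compound for 72 h before imaging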;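 on red/green cell ratio (normalised): normalised mesenchymal count divided by normalised epithelial count so high means epithelial killing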); settings: imaging cell counts, at 1 µM; for red/green cell ratio (normalised): actives lie on both sides, counts scaled to control wells, 1 = unselective
[11] = survival rescue of mitochondrial mutant cells in low glucose, primary screen, MELAS cybrids, Rieske KO mouse fibroblasts, CellTiter-Glo (AID 1508586;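 active means mean z-score across replicates of 1.96 or higher in either the MELAS or the Rieske mutant cell line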;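 further: z relative to plate mean and SD of compound and empty wells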)
[12] = biological target: NAD(+) hydrolase SARM1 (Homo sapiens) (UniProt Q6SZW1); assay: SARM1 TIR NADase inhibitors, cell lysate, NAD-Glo luminescence (AID 1508614;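 active means compound whose remaining NAD level is above about 45 nM, limit read from the data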); settings: SAM-TIR HEK293T lysate NADase, at 1 µM, stronger effect = higher value
Sequence of NAD(+) hydrolase SARM1 (Homo sapiens) (Q6SZW1 whole entry, looked up, the tested form may be a part): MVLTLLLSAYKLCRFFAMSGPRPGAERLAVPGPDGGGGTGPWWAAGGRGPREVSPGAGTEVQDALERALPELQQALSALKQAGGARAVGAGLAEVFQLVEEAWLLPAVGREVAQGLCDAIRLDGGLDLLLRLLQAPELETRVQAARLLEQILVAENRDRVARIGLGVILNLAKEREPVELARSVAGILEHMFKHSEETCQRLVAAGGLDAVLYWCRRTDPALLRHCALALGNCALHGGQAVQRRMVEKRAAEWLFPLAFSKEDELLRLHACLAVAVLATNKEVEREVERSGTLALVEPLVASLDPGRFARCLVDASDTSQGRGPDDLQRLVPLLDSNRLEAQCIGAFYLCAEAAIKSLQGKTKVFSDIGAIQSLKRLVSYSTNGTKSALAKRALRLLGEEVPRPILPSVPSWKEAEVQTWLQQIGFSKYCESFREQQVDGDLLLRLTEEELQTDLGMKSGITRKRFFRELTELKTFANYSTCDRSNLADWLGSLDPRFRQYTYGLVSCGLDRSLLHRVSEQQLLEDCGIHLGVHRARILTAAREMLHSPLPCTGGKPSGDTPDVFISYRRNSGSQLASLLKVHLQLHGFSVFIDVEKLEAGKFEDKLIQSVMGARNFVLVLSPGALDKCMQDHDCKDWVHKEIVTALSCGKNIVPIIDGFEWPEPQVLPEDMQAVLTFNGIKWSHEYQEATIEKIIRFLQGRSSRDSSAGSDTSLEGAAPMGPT

[13] = biological target: Mitogen-activated protein kinase 7 (Homo sapiens) (UniProt Q13164); assay: ERK5 transactivation activators in reporter cells, primary screen, cell-based, HTS (AID 1508626;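 active means luciferase signal above three times the same-plate solvent-only control wells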;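 further: luciferase driven by Gal4-ERK5 fusion binding five Gal4 sites before minimal TATA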); settings: HeLa Gal4-ERK5 transactivation, 18 h, at 5 µM, stronger effect = higher value
Sequence of Mitogen-activated protein kinase 7 (Homo sapiens) (Q13164 whole entry, looked up, the tested form may be a part): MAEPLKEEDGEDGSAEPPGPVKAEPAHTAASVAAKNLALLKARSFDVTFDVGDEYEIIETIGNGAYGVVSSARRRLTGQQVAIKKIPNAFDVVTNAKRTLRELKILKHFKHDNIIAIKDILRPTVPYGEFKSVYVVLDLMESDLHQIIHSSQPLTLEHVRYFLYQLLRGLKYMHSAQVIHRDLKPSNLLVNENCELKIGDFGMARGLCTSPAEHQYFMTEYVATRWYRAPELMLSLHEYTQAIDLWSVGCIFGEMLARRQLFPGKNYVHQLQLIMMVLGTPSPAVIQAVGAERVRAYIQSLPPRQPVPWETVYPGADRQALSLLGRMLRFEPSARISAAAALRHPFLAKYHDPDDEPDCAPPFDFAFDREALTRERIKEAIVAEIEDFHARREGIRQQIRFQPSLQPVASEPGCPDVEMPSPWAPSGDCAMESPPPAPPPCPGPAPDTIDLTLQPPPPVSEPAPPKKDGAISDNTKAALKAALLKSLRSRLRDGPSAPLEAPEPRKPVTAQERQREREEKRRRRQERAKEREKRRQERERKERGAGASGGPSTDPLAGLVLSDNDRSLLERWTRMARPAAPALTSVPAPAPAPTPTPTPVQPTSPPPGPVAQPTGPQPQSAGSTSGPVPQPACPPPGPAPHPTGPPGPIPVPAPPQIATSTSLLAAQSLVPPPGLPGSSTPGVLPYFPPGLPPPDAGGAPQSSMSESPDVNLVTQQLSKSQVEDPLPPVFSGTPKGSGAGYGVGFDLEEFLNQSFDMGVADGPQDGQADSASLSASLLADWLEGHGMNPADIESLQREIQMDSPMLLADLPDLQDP

[14] = Cy5 fluorescence interference with SSB-bound oligo, artefact control for HCV NS3 helicase inhibitor project, biochemical, NIH Clinical Collection, E. coli SSB (AID 743268)
[15] = system: Hepatitis C virus NS3 helicase; assay: HCV NS3 helicase inhibitors, primary screen, biochemical, fluorescence polarization, NIH Clinical Collection (AID 743270); settings: NS3 helicase binding to Cy5-dT15 DNA, stronger effect = higher value, concentration not given here
[16] = biological target: Single-stranded DNA-binding protein (Escherichia coli (strain K12)) (UniProt P0AGE0); assay: E. coli SSB displacement from DNA, counter-screen for HCV NS3 helicase inhibitor project, biochemical, fluorescence polarization, NIH Clinical Collection (AID 743271; in the data active means inhibition above about 28%); settings: stronger effect = higher value, concentration not given here
[17] = fluorescence interference in NS3h assay format, artefact control for HCV NS3 helicase inhibitor project, biochemical, NIH Clinical Collection (AID 743272); settings: fluorescence interference counterscreen, stronger effect = lower value;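 further: HCV NS3 helicase with a Cy5 labelled single stranded DNA probe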
[18] = liver-stage malaria parasite growth inhibition, primary screen, cell-based, HepG2, luciferase luminescence, HepG2 viability (AID 624349; in the data active means parasite load remaining mostly below about 12%, no sharp cut-off; inactive means mostly above about 10%;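 further: 100% = mean of DMSO negative control wells on the same plate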); settings: P. berghei liver stage in HepG2, luciferase luminescence, concentration not given here; parasite load remaining: stronger effect = lower value; viability: measured here: HepG2 viability without parasites
[19] = sensitizers of A549 cells to miR-34 induction, primary screen, imaging, A549 dox-inducible miR-34, nuclei and caspase counts (AID 1347080;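 active means compounds whose cell count with miR-34 switched on is under 0.7 times the count with it off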); settings: A549 miR-34 inducible, Hoechst nuclei count, 48 h
[20] = system: F380Y; assay: modulators of BK channel variants, profiling panel, selectivity assay, cell-based, U2OS BacMam, thallium flux, beta subunits (AID 1259406;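 active means thallium flux through the channel raised or lowered by more than 3 SD from vehicle-only wells, actives on both sides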;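 further: initial slope of Thallos dye fluorescence rise after thallium is added; log ratio against the mean of 0.3% DMSO vehicle wells on the same plate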); settings: at 30 µM
[21] = measured here: epithelial PC-3E GFP cell survival
[22] = measured here: mesenchymal TEM4-18 mCherry cell survival
[23] = MELAS cybrid survival, CellTiter-Glo 48 h, stronger effect = higher value
[24] = Rieske KO mouse fibroblast survival, CellTiter-Glo 72 h

CNC(=O)Oc1ccc2c(c1)[C@]1(C)CCN(C)[C@@H]1N2C
inactive: nuclear beta-catenin stimulation ([1]; at 10 µM) -0.4% | insulin secretion stimulation [2] 5% | viability decrease [3] 5% | tube area decrease [4] -23.5% | GLP1 secretion stimulation [5] 3.8% | inhibition of viability [6] 23.3% | viability decrease (inhibition) [7] 38.9% | viability decrease (inhibition) [8] 0.2% | inhibition [9] -7.09% and -14.3% and -6.98% | red/green cell ratio (normalised) [10] 0.96 | z-score [11, 23] -0.485 and 0.886 | remaining NAD [12] 10 nM | luciferase signal [13] 40 AU
1: normalised cell number [10, 22]
1.03: normalised cell number [10, 21]
-0.245 and 0.787: z-score [11, 24]
0%: nuclear beta-catenin stimulation ([1]; stimulation, at 2 µM)

Cc1c(OCC(F)(F)F)ccnc1CS(=O)c1nc2ccccc2[nH]1 (stereo unspecified)
0.886 and 0.276: z-score [11, 24]
inactive: fluorescence ratio [14] 0.95 | inhibition [15] 1.53% | inhibition [16] 1.18% | fluorescence ratio [17] 0.94 | nuclear beta-catenin stimulation ([1]; at 10 µM) 5.4% | insulin secretion stimulation [2] 0.9% | viability decrease [3] 27.8% | tube area decrease [4] 32.8% | GLP1 secretion stimulation [5] -1.8% | viability decrease (inhibition) [7] 13.2% | viability decrease (inhibition) [8] -8.8% | inhibition [9] -1.09% | red/green cell ratio (normalised) [10] 1.36 and 1.09 | remaining NAD [12] 10 nM | luciferase signal [13] 60 AU
2.1%: nuclear beta-catenin stimulation ([1]; stimulation, at 2 µM)
active: inhibition of viability [6] 54.6%
0.7 and 1.26: normalised cell number [10, 21]
-0.355 (inactive) and 2.16 (active): z-score [11, 23]
0.95 and 1.36: normalised cell number [10, 22]

CN(C)CCN(Cc1ccccc1)c1ccccn1
10300 and 8350 and 10800: cell count ([19]; measured here: total cells with miR-34 induction, stronger effect = lower value)
inactive: parasite load remaining [18] 50.9% and 109% | fluorescence ratio [14] 1.01 | inhibition [15] 0.4% | inhibition [16] -0.87% | fluorescence ratio [17] 0.93 | nuclear beta-catenin stimulation ([1]; at 10 µM) 1.1% | insulin secretion stimulation [2] 13% | viability decrease [3] -23.2% | tube area decrease [4] 5.3% | GLP1 secretion stimulation [5] 4.8% | inhibition of viability [6] 13.3% | viability decrease (inhibition) [7] -2.1% | viability decrease (inhibition) [8] -41.1% | inhibition [9] 4.76% | red/green cell ratio (normalised) [10] 0.96 | fold change ([19]; stronger effect = lower value, cell number ratio, induced over uninduced) 1.02 and 1.23 and 0.865 | z-score [11, 23] -0.152 and -0.218 | remaining NAD [12] 10 nM | luciferase signal [13] 32 AU
1.94 and 0.367 and 2.89: fold change ([19]; measured here: relative caspase fold change +Dox/-Dox)
-0.132 and 0.37: z-score [11, 24]
0.99: normalised cell number [10, 22]
82.5% and 67.3%: viability [18]
0.8%: nuclear beta-catenin stimulation ([1]; stimulation, at 2 µM)
active: log fold change Tl+ flux [20] -0.114
1.02: normalised cell number [10, 21]
10100 and 6800 and 12500: cell count ([19]; measured here: total cells without miR-34 induction)
